Assay results: the supplement of paper PMC6555819

Legend:
Experiment in all cases: PBM binding z-score (relative to random genomic background probes); higher = stronger binding; sequences stand for … in GC…GCGATTGACAGCGTAGAATGAAGG
[1] = system: FXR:RXRa (NR concentration 270 nM, RXRa partner concentration 90 nM)
Summary of the method: (§1)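 Custom Agilent 4×180K protein-binding microarrays carried double-stranded probes. Their 34-nt variable regions held direct-repeat seeds, single-nucleotide variants, half-site ablations and random human genomic background sequences. Arrays were incubated 1 h with ligand-free nuclear receptor dimers in PBS pH 7.4, 2% milk, 0.02% Triton X-100, 1 mM DTT, 0.2 mg/mL BSA and 0.4 mg/ml salmon testes DNA. Antibodies against each partner (one per run) detected binding, and scanned fluorescence was regression-normalized. Binding z-scores use random background probes as reference.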

[2] = system: LXRa:RXRa (NR concentration 270 nM, RXRa partner concentration 90 nM)
Summary of the method: as §1

[3] = system: LXRa homodimer (NR concentration 270 nM)
Summary of the method: as §1

[4] = system: LXRb:RXRa (NR concentration 270 nM, RXRa partner concentration 90 nM)
Summary of the method: as §1

[5] = system: LXRb homodimer (NR concentration 270 nM)
Summary of the method: as §1

[6] = system: PPARa:RXRa (NR concentration 270 nM, RXRa partner concentration 90 nM)
Summary of the method: as §1

[7] = system: PPARg:RXRa (NR concentration 180 nM, RXRa partner concentration 90 nM)
Summary of the method: as §1

[8] = system: PPARg:RXRa 270nM:90nM, anti-RXR (NR concentration 270 nM, RXRa partner concentration 90 nM)
Summary of the method: as §1

[9] = system: PPARg:RXRa 30nM:10nM, anti-RXR (NR concentration 30 nM, RXRa partner concentration 10 nM)
Summary of the method: as §1

[10] = system: PPARg:RXRa 90nM:30nM, anti-RXR (NR concentration 90 nM, RXRa partner concentration 30 nM)
Summary of the method: as §1

[11] = system: PPARg:RXRa DBDmut IVT, anti-RXR (DBD mutation: RXRa K156A/R161A, NR concentration 270 nM, RXRa partner concentration 90 nM)
Summary of the method: as §1

[12] = system: PPARg:RXRa IVT, anti-PPARg (NR concentration 270 nM, RXRa partner concentration 90 nM)
Summary of the method: as §1

[13] = system: PPARg DBDmut:RXRa IVT, anti-PPARg (DBD mutation: PPARg1 K132A/R137A, NR concentration 270 nM, RXRa partner concentration 90 nM)
Summary of the method: as §1

[14] = system: PPARg DBDmut IVT, anti-PPARg (DBD mutation: PPARg1 K132A/R137A, NR concentration 270 nM)
Summary of the method: as §1

[15] = system: PPARg homodimer (NR concentration 180 nM)
Summary of the method: as §1

[16] = system: PXR:RXRa (NR concentration 270 nM, RXRa partner concentration 90 nM)
Summary of the method: as §1

[17] = system: PXR homodimer (NR concentration 270 nM)
Summary of the method: as §1

[18] = system: RARa:RXR (NR concentration 270 nM, RXRa partner concentration 90 nM)
Summary of the method: as §1

[19] = system: RARa homodimer (NR concentration 270 nM)
Summary of the method: as §1

[20] = system: RARb:RXRa (NR concentration 270 nM, RXRa partner concentration 90 nM)
Summary of the method: as §1

Sequence	PBM binding z-score [1]	PBM binding z-score [2]	PBM binding z-score [3]	PBM binding z-score [4]	PBM binding z-score [5]	PBM binding z-score [6]	PBM binding z-score [7]	PBM binding z-score [8]	PBM binding z-score [9]	PBM binding z-score [10]	PBM binding z-score [11]	PBM binding z-score [12]	PBM binding z-score [13]	PBM binding z-score [14]	PBM binding z-score [15]	PBM binding z-score [16]	PBM binding z-score [17]	PBM binding z-score [18]	PBM binding z-score [19]	PBM binding z-score [20]
TCTATTAGTTGAAGGGCAACCAACGAGTCCGTTT	0.452	0.763	0.54	0.694	0.122	0.554	-0.00575	1.94	3.75	2.69	2.05	0.417	0.246	1.16	0.593	0.786	0.837	0.718	1.55	1.46
TCTTGTAGATCAAAGTTTAAGAAAGCCGAAGCCT	0.983	1.1	0.0318	0.659	0.169	2.46	4.04	5.01	5.17	5.73	2.31	1.66	0.921	0.574	0.293	0.685	0.403	0.864	0.333	0.69
TCGTGTAGATCAATAGAGGTTAAGAAAGTGCGCT	0.712	3.48	0.576	1.76	-0.163	1.86	0.088	1.57	2.53	2.13	1.64	0.537	-0.0229	-0.0334	0.586	2.99	0.386	1.79	0.575	0.822
CCTACTGGGCCAAGGACATTGATCAGTCAAAGCA	-0.284	-0.572	-0.118	-0.778	-0.99	-0.141	0.757	0.967	0.164	0.46	3.42	3.05	-0.364	-0.839	-0.294	-0.555	-0.0775	-0.237	-0.533	0.145
ACTCGGAGGACAAAGGTCAGAGCTACGCCAGTGA	4.09	4.15	1.61	3.4	0.202	4.93	7.6	7.06	5.63	7.83	0.692	3.72	0.709	0.127	3.04	3.91	0.0188	5.19	2.21	4.44
TCTTGTAGAACAAGCAGGTTAAGAAAGCCTGAGT	0.0411	-0.117	-0.158	-0.0832	-0.582	0.777	-0.27	1.19	2.58	1.82	1.62	0.593	0.632	-0.0834	-0.0982	0.365	0.0921	0.607	-0.498	0.0626
AGAATGACGTTACCAAAGATCAGGGAAACGCTTG	-0.187	-0.0658	-0.236	-0.336	-0.144	-0.289	0.77	0.125	0.189	0.17	-0.672	-0.0252	0.249	0.258	0.216	-0.527	-0.0125	-0.159	0.157	-0.301
ACTTACGGGTCAACGAGGTTAGAGCACGCGTATA	6.72	4.76	0.422	3.9	0.261	5.57	5.52	5.72	2.15	4.13	3.74	4.28	0.679	0.825	2.64	4.7	1.33	4.99	0.957	4.2
CGAACTAGGTCAAGGACAGTGAGTCTCCGCACGC	3.12	1.84	-0.202	0.891	-0.739	4.6	7.31	6.21	3.52	5.83	8.24	8.49	4.66	1.15	1.2	0.826	-0.0553	1.87	-0.462	3.83
CGACCTAGGTCAGAACAGGACAGTGAAGGATGAT	2.95	1.5	0.143	1.08	-0.535	2.08	1.55	1.2	-0.0187	0.682	2.58	2.09	-0.486	-0.795	1.04	1.42	-0.195	0.948	0.342	3.33
CTCGAAAGGCCGGTTGAGGTGAGTATACGGATAA	-0.00227	-0.411	-0.91	-0.654	-0.709	-0.134	-0.122	-0.607	-0.213	-0.48	-0.491	-0.359	-0.611	-0.528	-1.35	-0.133	-0.38	1.91	-1.14	0.703
TCTCGGAGGACACGAGAGGTCAGAGCTCGACATC	2.17	3.37	2.61	2.53	-0.47	2.99	0.952	1.88	1.53	1.48	1.28	1.31	-0.0103	-0.495	1.51	3.78	0.385	3.56	-0.143	3.84
CGTCCAAGGTCATAGCAGGTCAGTGAAGACAGAT	7.63	7.02	3.65	5.58	0.842	5.85	5.23	5.24	2.03	4.17	3.54	4.67	0.604	1.12	3.76	6.05	2.47	5.07	1.79	5.09
ATCTCTAGGCAACAAGTTCAGTGAAAGAGAGGAC	0.0391	0.175	-0.0655	0.139	0.432	0.498	0.668	1.15	0.633	1.09	0.952	0.456	0.856	0.154	0.297	0.875	1.52	0.335	0.376	1.32
